{
  "source": "paper PMC7862700",
  "about": "“An all-to-all approach to the identification of sequence-specific readers for epigenetic DNA modifications on cytosine”",
  "assay_in_all_cases": "DAPPL (digital affinity profiling via proximity ligation, sequencing); 10 mM Tris-HCl pH 7.5, 50 mM NaCl, 1 mM DTT, 4% glycerol, room temperature, 30 min; GST-TFs on glutathione beads, 16-mer random dsDNA library, 0.1% formaldehyde crosslink after washing; high values mean tight binding",
  "key": {"FEV": {"target": "T1, FEV (Homo sapiens, UniProt Q99581 1-238)", "T1 sequence": "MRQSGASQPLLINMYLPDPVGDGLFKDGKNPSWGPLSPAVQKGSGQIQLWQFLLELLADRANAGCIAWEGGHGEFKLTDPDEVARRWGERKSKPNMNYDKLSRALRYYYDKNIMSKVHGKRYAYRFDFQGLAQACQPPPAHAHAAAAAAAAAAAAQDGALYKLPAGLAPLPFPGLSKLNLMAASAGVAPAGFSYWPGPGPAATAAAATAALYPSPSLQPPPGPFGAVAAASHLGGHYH", "details": "protein: recombinant; tags: N-terminal GST; dsDNA, one strand shown", "procedure,_shortened": "(§1)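 Human transcription factors fused to GST were expressed in yeast, captured on glutathione beads, given DNA barcodes and pooled with a GST-only negative control. Pools were incubated with 200 nmole of a 16-mer random double-stranded DNA library in Tris/NaCl/DTT/glycerol buffer at room temperature for 30 min. They were then washed, crosslinked with 0.1% formaldehyde, proximity-ligated (BsaI/T4 ligase, 1 h, 37 °C), PCR-amplified and sequenced on an Illumina NextSeq500. Binding signal is each 6-mer's read frequency for a factor divided by its frequency for the GST control.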"}, "ETV5": {"target": "ETV5 (Homo sapiens, UniProt P41161 1-510)", "sequence (P41161 whole entry)": "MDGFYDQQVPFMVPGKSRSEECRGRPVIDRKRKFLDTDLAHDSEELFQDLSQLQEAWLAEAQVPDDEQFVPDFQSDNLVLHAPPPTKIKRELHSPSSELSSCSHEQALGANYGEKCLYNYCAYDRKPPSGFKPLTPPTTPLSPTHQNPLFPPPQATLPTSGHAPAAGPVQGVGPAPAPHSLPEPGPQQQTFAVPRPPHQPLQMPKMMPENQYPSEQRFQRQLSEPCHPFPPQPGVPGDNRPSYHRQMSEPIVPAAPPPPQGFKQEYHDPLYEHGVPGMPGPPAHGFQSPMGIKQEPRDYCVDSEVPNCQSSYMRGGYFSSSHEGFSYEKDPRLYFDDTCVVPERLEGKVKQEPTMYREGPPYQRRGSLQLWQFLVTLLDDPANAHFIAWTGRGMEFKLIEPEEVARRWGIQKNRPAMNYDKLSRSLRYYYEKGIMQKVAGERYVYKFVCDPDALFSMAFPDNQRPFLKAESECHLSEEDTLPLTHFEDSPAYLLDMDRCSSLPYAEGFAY", "details": "protein: recombinant; tags: N-terminal GST; dsDNA, one strand shown", "procedure,_shortened": "as §1"}, "HSF1": {"target": "HSF1 (Homo sapiens, UniProt Q00613 1-529)", "sequence (Q00613 whole entry)": "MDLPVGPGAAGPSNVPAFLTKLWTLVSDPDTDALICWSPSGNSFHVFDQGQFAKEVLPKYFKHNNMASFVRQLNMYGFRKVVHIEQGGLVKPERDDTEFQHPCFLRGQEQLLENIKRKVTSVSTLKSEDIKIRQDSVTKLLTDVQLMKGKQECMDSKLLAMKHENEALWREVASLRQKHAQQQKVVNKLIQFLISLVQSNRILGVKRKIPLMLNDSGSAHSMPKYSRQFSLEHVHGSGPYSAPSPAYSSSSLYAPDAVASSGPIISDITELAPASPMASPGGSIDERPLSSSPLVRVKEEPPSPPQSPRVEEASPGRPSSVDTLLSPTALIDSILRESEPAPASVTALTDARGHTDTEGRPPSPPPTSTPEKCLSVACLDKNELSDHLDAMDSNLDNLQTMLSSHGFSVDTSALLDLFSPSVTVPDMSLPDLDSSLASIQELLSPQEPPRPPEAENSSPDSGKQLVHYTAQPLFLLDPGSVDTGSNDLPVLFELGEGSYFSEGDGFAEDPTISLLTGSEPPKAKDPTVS", "details": "protein: recombinant; tags: N-terminal GST; chain copies: 3; dsDNA, one strand shown", "procedure,_shortened": "as §1"}, "SPIC": {"target": "T2, SPIC (Homo sapiens, UniProt Q8N5J4 1-248)", "T2 sequence": "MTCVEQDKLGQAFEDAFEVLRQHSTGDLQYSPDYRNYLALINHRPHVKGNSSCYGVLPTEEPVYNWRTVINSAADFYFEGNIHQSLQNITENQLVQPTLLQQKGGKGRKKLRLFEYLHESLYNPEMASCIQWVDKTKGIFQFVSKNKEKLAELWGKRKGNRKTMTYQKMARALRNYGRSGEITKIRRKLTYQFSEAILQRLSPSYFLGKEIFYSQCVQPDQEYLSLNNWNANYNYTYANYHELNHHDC", "details": "protein: recombinant; tags: N-terminal GST; dsDNA, one strand shown", "procedure,_shortened": "as §1"}, "ELF4": {"target": "ELF4 (Homo sapiens, UniProt Q99607 1-663)", "sequence (Q99607 whole entry)": "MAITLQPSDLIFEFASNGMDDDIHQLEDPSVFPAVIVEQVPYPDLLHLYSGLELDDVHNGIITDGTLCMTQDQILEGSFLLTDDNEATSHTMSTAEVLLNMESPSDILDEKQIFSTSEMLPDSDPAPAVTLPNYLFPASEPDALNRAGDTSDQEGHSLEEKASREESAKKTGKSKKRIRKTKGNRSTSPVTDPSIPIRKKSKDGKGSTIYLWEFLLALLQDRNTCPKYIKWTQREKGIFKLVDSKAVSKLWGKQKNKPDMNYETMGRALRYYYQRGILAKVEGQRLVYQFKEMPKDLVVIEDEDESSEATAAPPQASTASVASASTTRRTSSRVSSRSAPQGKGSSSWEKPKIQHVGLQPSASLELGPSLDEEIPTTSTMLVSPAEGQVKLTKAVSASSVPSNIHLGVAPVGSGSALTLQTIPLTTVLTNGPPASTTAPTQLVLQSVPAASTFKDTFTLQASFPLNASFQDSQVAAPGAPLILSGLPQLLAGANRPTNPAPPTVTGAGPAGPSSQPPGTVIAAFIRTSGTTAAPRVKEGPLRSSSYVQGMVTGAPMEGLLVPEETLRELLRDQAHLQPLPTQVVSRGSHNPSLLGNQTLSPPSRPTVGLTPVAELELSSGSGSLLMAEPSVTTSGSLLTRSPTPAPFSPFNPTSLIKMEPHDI", "details": "protein: recombinant; tags: N-terminal GST; dsDNA, one strand shown", "procedure,_shortened": "as §1"}, "ELK4": {"target": "T3, ELK4 (Homo sapiens, UniProt P28324-2 1-405)", "T3 sequence": "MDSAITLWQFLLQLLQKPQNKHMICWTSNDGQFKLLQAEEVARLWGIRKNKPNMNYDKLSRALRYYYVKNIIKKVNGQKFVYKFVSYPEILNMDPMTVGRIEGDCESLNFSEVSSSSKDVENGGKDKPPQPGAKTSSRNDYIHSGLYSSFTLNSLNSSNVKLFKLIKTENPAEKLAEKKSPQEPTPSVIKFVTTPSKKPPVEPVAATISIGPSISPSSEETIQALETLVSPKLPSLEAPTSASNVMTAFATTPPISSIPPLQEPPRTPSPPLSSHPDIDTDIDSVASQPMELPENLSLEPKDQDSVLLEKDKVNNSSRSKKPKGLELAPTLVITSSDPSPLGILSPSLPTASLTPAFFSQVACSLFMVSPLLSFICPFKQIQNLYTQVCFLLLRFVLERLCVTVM", "details": "protein: recombinant; tags: N-terminal GST; dsDNA, one strand shown", "procedure,_shortened": "as §1"}, "ETV2": {"target": "T4, ETV2 (Homo sapiens, UniProt O00321 1-342)", "T4 sequence": "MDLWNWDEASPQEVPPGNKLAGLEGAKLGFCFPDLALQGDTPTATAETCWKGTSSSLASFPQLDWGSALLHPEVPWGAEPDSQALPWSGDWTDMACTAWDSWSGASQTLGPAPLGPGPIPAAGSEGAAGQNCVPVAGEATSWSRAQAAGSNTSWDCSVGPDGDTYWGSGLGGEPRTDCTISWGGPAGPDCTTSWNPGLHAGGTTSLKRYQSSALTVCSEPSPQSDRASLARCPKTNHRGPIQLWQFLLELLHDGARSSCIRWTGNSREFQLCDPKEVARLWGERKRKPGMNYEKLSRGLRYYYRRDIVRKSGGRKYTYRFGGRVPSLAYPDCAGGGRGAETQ", "details": "protein: recombinant; tags: N-terminal GST; dsDNA, one strand shown", "procedure,_shortened": "as §1"}, "ELF3": {"target": "T5, ELF3 (Homo sapiens, UniProt P78545 1-371)", "T5 sequence": "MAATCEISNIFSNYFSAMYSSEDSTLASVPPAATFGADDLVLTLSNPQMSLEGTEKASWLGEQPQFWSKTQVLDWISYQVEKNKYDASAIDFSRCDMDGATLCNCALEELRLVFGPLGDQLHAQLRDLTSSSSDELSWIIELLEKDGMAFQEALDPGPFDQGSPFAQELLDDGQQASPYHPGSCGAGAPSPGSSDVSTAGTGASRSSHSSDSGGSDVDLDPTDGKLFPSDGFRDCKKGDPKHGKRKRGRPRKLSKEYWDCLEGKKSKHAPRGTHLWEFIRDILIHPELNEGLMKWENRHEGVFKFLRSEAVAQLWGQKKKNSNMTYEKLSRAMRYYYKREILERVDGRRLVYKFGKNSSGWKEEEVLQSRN", "details": "protein: recombinant; tags: N-terminal GST; dsDNA, one strand shown", "procedure,_shortened": "as §1"}, "CRX": {"target": "CRX (Homo sapiens, UniProt O43186 1-299)", "sequence (O43186 whole entry)": "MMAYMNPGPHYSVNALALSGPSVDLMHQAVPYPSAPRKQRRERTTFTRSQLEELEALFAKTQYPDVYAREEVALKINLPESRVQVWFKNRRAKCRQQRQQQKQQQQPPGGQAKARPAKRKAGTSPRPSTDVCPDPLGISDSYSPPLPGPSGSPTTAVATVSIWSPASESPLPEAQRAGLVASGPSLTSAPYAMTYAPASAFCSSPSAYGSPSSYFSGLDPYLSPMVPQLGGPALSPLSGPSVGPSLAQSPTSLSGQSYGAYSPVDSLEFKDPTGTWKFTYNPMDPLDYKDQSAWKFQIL", "details": "protein: recombinant; tags: N-terminal GST; dsDNA, one strand shown", "procedure,_shortened": "as §1"}, "ETV1": {"target": "ETV1 (Homo sapiens, UniProt P50549 1-477)", "sequence (P50549 whole entry)": "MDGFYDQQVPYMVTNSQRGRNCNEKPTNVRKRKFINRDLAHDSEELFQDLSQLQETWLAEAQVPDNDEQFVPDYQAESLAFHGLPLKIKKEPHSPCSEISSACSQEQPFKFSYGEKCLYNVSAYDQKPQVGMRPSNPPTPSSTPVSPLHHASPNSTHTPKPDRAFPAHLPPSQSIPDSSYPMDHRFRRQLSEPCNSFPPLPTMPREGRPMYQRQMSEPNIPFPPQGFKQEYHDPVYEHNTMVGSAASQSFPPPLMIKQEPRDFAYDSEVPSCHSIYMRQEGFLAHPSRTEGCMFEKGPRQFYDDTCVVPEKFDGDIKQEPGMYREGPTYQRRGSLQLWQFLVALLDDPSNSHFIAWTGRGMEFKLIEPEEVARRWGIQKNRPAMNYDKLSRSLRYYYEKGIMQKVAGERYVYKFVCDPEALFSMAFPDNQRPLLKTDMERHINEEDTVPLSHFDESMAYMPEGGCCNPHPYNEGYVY", "details": "protein: recombinant; tags: N-terminal GST; dsDNA, one strand shown", "procedure,_shortened": "as §1"}},
  "data": [
    {"sequence": "TATAAA", "values": [
      {"measurement": "binding signal", "setting": "FEV", "result": "1.16 fold enrichment (6-mer frequency, TF over GST control)"},
      {"measurement": "binding signal", "setting": "ETV5", "result": "1.18 fold enrichment (6-mer frequency, TF over GST control)"},
      {"measurement": "binding signal", "setting": "HSF1", "result": "1.47 fold enrichment (6-mer frequency, TF over GST control)"},
      {"measurement": "binding signal", "setting": "SPIC", "result": "1.26 fold enrichment (6-mer frequency, TF over GST control)"},
      {"measurement": "binding signal", "setting": "ELF4", "result": "1.23 fold enrichment (6-mer frequency, TF over GST control)"},
      {"measurement": "binding signal", "setting": "ELK4", "result": "1.32 fold enrichment (6-mer frequency, TF over GST control)"},
      {"measurement": "binding signal", "setting": "ETV2", "result": "1.2 fold enrichment (6-mer frequency, TF over GST control)"},
      {"measurement": "binding signal", "setting": "ELF3", "result": "1.33 fold enrichment (6-mer frequency, TF over GST control)"},
      {"measurement": "binding signal", "setting": "CRX", "result": "1.85 fold enrichment (6-mer frequency, TF over GST control)"},
      {"measurement": "binding signal", "setting": "ETV1", "result": "1.16 fold enrichment (6-mer frequency, TF over GST control)"}
    ]}
  ]
}
